The supplement of paper PMC11732987, “Enantioselective OTUD7B fragment discovery through chemoproteomics screening and high-throughput optimisation” (Communications Chemistry, 2025)

What was measured:
Experiment in all cases: log2 ratio of Biotin-Ahx-Ub-VS probe labelling (fragment/DMSO); higher = less target engagement (more negative = stronger competition), active = hit call of the paper (q ≤ 0.05, log2 ratio ≤ -1)
Details in all cases: compound concentration: 200 uM; treatment time: 3 h
USP34 = USP34 (UniProt Q70CQ2)
Method in brief: (§1)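 Each value is an average log2 ratio of fragment to vehicle, tested by unpaired t-test. The underlying Spectronaut label-free quantities were global-median-normalised, and only proteins with ≥2 unique peptides were included. Triplicate HEK293T lysate samples (495 µg) were exposed to fragment at 200 µM or vehicle for 3 h, then to Biotin-Ahx-Ub-VS at 0.5 µM final for 1 h, before NeutrAvidin enrichment of labelled DUBs, LysC and trypsin digestion, and diaPASEF LC-MS/MS.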

USP36 = target: T1, USP36 (UniProt Q9P275)
T1 sequence (whole entry): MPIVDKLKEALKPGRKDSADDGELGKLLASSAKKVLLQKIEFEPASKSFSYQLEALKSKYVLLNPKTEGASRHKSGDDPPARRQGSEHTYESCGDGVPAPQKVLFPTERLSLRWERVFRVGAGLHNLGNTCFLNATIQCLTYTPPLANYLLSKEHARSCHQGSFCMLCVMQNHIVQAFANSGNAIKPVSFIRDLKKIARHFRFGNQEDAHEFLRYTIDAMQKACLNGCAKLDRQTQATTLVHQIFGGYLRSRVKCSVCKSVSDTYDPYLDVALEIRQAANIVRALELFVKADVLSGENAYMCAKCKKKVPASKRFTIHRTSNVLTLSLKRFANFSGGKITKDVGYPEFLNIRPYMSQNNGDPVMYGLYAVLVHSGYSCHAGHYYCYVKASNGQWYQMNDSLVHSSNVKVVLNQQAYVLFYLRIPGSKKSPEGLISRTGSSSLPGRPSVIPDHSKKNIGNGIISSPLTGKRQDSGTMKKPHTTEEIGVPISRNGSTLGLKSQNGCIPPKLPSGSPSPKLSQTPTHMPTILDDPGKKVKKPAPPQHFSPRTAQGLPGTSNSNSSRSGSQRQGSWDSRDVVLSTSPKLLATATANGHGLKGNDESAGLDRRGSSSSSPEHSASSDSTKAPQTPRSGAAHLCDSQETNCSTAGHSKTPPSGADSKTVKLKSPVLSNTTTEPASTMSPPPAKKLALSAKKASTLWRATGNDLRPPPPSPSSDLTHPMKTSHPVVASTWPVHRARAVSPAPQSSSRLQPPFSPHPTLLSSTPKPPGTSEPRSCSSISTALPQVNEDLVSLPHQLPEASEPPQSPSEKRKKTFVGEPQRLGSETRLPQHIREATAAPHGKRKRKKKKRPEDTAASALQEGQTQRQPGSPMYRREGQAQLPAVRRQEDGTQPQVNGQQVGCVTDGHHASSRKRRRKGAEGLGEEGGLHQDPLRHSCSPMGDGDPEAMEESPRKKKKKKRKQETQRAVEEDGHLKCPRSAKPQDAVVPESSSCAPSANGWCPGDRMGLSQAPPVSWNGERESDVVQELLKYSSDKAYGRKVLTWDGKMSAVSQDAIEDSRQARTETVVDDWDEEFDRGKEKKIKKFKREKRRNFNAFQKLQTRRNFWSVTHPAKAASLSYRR
Method in brief: as §1

USP38 = target: T2, USP38 (UniProt Q8NB14)
T2 sequence (whole entry): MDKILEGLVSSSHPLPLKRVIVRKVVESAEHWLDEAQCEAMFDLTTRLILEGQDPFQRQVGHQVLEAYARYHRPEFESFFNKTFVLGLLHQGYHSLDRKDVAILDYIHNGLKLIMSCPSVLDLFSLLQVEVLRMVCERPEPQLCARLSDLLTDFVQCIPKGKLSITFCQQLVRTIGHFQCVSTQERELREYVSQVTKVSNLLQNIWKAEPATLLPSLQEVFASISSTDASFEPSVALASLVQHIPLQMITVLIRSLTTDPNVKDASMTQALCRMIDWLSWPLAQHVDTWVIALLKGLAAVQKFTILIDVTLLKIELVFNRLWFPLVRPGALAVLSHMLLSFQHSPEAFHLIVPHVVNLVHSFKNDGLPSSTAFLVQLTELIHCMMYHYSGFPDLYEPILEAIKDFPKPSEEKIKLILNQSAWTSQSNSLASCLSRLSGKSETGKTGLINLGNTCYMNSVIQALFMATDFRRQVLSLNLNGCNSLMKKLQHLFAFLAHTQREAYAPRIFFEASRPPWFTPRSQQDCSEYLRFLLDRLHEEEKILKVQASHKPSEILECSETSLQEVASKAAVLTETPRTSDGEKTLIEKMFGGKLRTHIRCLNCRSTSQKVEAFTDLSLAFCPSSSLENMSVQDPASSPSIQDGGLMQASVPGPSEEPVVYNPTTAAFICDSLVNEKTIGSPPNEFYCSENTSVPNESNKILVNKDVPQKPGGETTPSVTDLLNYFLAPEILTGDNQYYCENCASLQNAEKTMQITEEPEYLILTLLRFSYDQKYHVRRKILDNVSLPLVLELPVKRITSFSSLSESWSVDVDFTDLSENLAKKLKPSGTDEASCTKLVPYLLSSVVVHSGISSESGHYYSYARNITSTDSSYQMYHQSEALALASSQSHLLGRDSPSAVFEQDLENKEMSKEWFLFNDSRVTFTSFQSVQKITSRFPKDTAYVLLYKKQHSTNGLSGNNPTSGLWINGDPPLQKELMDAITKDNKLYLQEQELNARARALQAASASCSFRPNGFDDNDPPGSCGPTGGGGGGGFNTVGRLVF
Method in brief: as §1

USP39 = target: T3, USP39 (UniProt Q53GS9)
T3 sequence (whole entry): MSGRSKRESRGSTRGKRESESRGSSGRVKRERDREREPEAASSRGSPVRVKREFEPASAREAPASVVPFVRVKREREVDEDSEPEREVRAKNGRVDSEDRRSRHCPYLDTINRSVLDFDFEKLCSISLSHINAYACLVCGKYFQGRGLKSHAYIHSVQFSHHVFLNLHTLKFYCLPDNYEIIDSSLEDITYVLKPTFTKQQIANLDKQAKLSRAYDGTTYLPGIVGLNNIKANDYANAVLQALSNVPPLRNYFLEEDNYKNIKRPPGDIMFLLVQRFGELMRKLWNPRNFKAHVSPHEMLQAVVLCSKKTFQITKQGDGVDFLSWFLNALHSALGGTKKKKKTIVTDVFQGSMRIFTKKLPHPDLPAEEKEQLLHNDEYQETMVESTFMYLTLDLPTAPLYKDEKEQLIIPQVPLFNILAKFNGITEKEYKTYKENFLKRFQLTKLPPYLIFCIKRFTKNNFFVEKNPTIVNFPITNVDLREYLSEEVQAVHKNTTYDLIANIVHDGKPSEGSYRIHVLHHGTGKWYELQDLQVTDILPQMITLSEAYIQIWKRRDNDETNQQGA
Method in brief: as §1

USP4 = target: T4, USP4 (UniProt Q13107)
T4 sequence (whole entry): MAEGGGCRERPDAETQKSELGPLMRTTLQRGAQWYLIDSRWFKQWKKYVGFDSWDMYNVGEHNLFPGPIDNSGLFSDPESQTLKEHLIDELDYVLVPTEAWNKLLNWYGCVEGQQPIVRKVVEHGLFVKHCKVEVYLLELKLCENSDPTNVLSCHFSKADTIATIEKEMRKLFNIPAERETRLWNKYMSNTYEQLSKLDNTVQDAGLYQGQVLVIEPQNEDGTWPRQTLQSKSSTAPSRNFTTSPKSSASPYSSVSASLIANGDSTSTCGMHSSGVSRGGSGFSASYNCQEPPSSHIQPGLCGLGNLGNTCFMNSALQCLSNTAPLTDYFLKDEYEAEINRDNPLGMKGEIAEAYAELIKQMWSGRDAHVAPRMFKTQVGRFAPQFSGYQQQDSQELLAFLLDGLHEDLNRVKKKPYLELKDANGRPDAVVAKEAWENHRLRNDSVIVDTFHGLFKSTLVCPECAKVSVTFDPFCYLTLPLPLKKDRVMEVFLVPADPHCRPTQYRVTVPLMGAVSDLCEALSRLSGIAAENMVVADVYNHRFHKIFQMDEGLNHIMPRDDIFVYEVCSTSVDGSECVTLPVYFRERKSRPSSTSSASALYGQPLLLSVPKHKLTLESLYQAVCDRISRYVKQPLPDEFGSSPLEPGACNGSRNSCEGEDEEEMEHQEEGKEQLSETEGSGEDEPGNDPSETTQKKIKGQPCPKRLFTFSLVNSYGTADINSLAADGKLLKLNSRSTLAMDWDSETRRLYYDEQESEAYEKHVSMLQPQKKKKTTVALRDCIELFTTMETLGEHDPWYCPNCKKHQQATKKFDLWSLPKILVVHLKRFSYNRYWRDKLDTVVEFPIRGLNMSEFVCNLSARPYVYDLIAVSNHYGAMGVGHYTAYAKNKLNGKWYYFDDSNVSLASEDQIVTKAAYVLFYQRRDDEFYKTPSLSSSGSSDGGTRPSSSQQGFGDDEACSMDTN
Method in brief: as §1

Measured: log2 ratio of Biotin-Ahx-Ub-VS probe labelling

Sequence of USP34 (Q70CQ2 whole entry, the tested form may be a part): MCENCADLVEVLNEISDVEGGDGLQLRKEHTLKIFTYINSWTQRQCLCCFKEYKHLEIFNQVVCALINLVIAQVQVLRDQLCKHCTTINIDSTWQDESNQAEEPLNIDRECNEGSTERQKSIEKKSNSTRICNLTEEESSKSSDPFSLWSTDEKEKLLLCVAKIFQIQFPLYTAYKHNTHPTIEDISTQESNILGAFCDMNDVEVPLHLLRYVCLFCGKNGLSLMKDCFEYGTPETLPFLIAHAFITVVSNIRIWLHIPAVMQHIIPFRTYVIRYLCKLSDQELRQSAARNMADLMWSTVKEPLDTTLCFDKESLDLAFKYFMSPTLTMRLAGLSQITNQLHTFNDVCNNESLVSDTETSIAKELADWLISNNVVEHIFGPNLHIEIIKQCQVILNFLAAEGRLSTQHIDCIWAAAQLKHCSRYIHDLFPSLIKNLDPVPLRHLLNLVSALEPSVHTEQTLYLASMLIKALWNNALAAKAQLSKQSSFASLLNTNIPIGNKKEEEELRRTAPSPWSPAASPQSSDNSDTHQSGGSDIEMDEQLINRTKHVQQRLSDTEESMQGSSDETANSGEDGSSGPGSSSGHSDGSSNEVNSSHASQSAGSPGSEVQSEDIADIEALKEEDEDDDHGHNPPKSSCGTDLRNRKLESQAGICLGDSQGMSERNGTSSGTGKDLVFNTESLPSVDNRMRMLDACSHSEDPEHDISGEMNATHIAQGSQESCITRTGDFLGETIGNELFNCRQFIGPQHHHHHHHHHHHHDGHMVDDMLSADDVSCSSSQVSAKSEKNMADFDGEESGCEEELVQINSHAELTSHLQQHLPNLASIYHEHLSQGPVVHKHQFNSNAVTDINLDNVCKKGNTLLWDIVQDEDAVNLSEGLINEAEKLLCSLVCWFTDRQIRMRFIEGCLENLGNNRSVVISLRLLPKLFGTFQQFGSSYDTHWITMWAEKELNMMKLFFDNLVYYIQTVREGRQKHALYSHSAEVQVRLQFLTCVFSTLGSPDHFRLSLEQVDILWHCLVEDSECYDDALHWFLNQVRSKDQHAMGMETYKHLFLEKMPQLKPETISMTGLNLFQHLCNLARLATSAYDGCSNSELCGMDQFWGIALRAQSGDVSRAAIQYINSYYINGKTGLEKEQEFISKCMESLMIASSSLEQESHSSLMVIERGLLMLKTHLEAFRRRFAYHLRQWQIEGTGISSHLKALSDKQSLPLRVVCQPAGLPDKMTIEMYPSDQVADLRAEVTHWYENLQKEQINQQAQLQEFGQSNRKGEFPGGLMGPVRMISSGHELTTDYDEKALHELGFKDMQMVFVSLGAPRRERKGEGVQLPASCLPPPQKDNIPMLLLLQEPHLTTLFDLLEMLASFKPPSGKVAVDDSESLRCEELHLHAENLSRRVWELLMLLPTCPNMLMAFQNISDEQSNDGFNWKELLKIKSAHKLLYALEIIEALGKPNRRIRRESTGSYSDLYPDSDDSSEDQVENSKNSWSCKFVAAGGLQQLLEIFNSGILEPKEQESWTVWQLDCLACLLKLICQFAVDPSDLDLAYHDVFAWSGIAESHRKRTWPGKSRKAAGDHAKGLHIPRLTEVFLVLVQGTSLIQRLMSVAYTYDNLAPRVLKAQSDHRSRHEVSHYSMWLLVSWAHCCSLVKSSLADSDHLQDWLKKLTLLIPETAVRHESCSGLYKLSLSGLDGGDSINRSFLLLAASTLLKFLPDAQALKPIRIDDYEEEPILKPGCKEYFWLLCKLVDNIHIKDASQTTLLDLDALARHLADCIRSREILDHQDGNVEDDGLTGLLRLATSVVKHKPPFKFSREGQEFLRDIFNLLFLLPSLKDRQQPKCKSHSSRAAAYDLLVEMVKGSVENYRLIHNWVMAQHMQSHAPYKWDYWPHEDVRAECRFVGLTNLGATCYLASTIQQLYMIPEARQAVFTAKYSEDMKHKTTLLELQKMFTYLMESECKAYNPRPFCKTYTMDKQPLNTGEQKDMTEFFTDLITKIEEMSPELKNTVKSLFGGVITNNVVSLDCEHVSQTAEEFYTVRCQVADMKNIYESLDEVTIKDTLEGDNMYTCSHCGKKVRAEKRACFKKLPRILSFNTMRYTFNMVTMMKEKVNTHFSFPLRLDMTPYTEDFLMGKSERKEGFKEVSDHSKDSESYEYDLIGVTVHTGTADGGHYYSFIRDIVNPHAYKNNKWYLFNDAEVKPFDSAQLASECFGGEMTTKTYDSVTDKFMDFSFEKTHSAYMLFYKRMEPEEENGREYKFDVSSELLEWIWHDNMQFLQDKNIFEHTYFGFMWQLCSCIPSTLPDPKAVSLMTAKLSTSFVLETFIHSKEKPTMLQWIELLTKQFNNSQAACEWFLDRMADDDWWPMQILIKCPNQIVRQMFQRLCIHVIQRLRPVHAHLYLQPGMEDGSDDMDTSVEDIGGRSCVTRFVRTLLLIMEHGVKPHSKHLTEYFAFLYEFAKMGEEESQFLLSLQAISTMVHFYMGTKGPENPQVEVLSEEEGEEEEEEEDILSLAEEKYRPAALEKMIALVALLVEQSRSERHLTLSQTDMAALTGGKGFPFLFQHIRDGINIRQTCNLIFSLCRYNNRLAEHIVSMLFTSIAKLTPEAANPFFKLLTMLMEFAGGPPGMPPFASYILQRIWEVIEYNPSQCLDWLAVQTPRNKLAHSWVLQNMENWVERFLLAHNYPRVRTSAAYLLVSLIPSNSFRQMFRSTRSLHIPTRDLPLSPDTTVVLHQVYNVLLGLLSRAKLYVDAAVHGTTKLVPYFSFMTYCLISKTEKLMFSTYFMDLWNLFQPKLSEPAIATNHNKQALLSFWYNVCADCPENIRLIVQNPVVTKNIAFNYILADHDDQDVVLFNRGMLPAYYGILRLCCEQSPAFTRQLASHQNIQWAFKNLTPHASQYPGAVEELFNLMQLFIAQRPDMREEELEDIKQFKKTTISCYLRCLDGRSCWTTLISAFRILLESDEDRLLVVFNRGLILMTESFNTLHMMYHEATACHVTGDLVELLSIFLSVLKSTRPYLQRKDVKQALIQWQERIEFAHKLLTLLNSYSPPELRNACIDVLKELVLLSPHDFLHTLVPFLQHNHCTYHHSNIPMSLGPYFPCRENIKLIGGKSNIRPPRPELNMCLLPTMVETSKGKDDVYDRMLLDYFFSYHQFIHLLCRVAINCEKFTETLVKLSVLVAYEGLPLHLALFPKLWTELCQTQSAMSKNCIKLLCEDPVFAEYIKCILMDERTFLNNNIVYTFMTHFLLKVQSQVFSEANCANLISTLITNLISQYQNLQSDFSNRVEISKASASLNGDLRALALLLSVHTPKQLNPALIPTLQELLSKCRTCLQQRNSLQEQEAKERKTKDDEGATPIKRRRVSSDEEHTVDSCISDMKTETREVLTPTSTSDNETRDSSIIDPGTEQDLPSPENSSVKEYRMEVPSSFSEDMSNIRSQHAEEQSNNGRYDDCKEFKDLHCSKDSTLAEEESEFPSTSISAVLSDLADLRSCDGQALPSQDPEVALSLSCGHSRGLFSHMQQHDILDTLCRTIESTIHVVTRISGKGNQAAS

O=C(CCl)N(C1=CCCCC1)C1CC1
inactive: USP34 -0.0141 | USP36 -0.116 | USP38 -0.172 | USP39 -0.177 | USP4 0.0249
